Measurements from PubChem BioAssay AID937 (National Center for Advancing Translational Sciences (NCATS), 2007).
The other results are listed elsewhere or left out. Results filed as inconclusive are left out. Calls of active or inactive are those of the source. Calls follow the shape of the full dose curve.

Target: Alpha-synuclein (Homo sapiens) (UniProt P37840)
Experiment: Alpha-synuclein ThS binding assay
Details: recombinant alpha-synuclein fibrils, ThS fluorescence displacement
Protocol: NIH Molecular Libraries Screening Centers Network [MLSCN] NIH Chemical Genomics Center [NCGC] MLSCN Grant: 1 X01 MH079825-01 Assay Provider: Jeffrey A. Kuret, Ohio State University NCGC Assay Overview: Lewy body disease is characterized by the appearance of lesions containing alpha-synuclein. The protein components in these lesions can be induced to form filaments under experimentally tractable times when incubated in vitro with anionic inducers such as alkyl sulfate detergents or fatty acids. […] Here we describe the in vitro fibrillization of alpha-synuclein. Alpha-synuclein was induced to form filaments by incubation overnight at 37 C in the presence of arachidonic acid. A commonly used fluorescent probe for cross#nbeta-sheet structure, Thioflavin S (ThS), was also added to the reactions. […] Small molecules capable of ThS displacement or antagonizing fibrillization result in a decrease in ThS fluorescence, allowing determination of binding affinities for molecules screened.
NCGC Assay Protocol Summary The assay was performed in 96-well round bottom opaque plates (VWR, West Chester, PA) in 100 uL final volume. […] Fluorescence (ex = 440 nm; em = 485 nm) was measured after brief shaking (10 s) in a FlexStation plate reader (Molecular Devices, Sunnyvale, CA) operated at sensitivity 10, automatic PMT. […]

Compound	outcome
O=C(CCCCn1c(=O)[nH]c2ccccc2c1=O)NCc1ccc2c(c1)OCO2	inactive
